Growth data for eight compounds are collected here from PubChem BioAssay (NCI).

Among the test systems are NCI-H23 lung; NCI-H226 lung; NCI-H322M lung; HOP-62 NSCLC; NCI-H460 lung; HOP-92 NSCLC; NCI-H522 lung; A549/ATCC NSCLC; 786-0 renal; COLO 205 colon; DU-145 prostate; K-562 leukemia; MALME-3M melanoma; MDA-MB-231 breast; RXF 393 renal; SF-268 CNS; SF-295 CNS; SF-539 CNS; UACC-257 melanoma; M14 melanoma.
Experiment in all cases: NCI-60 one-dose screen, 48 h (100 = growth as untreated, 0 = no growth, -100 = all killed)
Holding throughout (details): 10 µM unless noted

Compounds without any hit were thinned out: in the full panel of roughly 83,000, 20% have a hit.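 Plates (96-well) were seeded with cells, treated with compound at one concentration, and incubated for 48 hours before percent growth was determined.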 Values without a mark were called inactive. The source made the active and inactive calls. How the source made its calls: active means growth percent below 10; inactive means the rest.

Take `CC(C)CCc1nc2ccc(NCc3ccc(OCCN4CCC(C)CC4)cc3)cc2[nH]1`: the growth was 94.9% with NCI-H23 lung; 67.4% with NCI-H226 lung; 99.2% in the assay with NCI-H322M lung; 83.6% in the assay with HOP-62 NSCLC; 100% in the assay with NCI-H460 lung; 53.5% in the assay on HOP-92 NSCLC. The growth with NCI-H522 lung is 102%; with A549/ATCC NSCLC, 99.9%; with 786-0 renal, 76.6%; with COLO 205 colon, 66%; in the assay on DU-145 prostate, 89.4%; with K-562 leukemia, 20.4%. Besides, the growth in the assay on MALME-3M melanoma is 32%; in the assay with MDA-MB-231 breast, 59.8%; with RXF 393 renal, 61.6%; with SF-268 CNS, 79.9%; with SF-295 CNS, 90.4%; in the assay with SF-539 CNS it was 58%. For the same compound, the growth in the assay with UACC-257 melanoma is 96.3%; in the assay with M14 melanoma, 33.2%.
As to `CCCCN(CCC#N)C(N)=O`, the growth in the assay with NCI-H23 lung was 115%; with NCI-H226 lung, 103%; with NCI-H322M lung it was 107%; with HOP-62 NSCLC, 105%; in the assay with NCI-H460 lung it was 108%; in the assay with HOP-92 NSCLC it was 97.2%. Besides, the growth in the assay on NCI-H522 lung was 105%; in the assay on A549/ATCC NSCLC, 109%; with 786-0 renal, 92%; in the assay on COLO 205 colon it was 120%; in the assay with DU-145 prostate, 97.2%; in the assay with K-562 leukemia, 115%. Also, the growth in the assay on MALME-3M melanoma was 98.4%; in the assay on MDA-MB-231 breast, 104%; with RXF 393 renal, 109%; with SF-268 CNS, 99.7%; in the assay on SF-295 CNS, 111%; with SF-539 CNS, 100%. Also, the growth in the assay with UACC-257 melanoma was 101%; in the assay on M14 melanoma, 112%.
For the compound `Oc1ccc(C2OCCO2)c2cccnc12`, the growth in the assay on NCI-H23 lung is 33%; in the assay with NCI-H226 lung, 23.4%; in the assay on NCI-H322M lung, 92.5%; in the assay with HOP-62 NSCLC, 51.6%; with NCI-H460 lung it was 68.1%; in the assay on HOP-92 NSCLC, 68.8%. The growth in the assay on NCI-H522 lung was 92.9%; in the assay with A549/ATCC NSCLC, 56.3%; in the assay on 786-0 renal, 97.9%; in the assay with COLO 205 colon it was 63.7%; in the assay with DU-145 prostate it was 56.7%; in the assay with K-562 leukemia it was 17.3%. The growth in the assay on MALME-3M melanoma is 49%; in the assay with MDA-MB-231 breast, 46.6%; in the assay on RXF 393 renal, 77%; with SF-268 CNS, 31.1%; with SF-295 CNS, 86.9%; in the assay with SF-539 CNS, 36%. Also, the values for the growth with UACC-257 melanoma and in the assay with M14 melanoma were 79.2% and 25.8%, respectively.
Consider `O=C(Nc1ncc(Cc2ccccc2)s1)c1ccc2c(c1)OCCO2`, for which the growth with NCI-H23 lung is 30.8%; with NCI-H226 lung it was 12.8%; in the assay on NCI-H322M lung, 50.1%; in the assay with HOP-62 NSCLC, 25.5%; in the assay with NCI-H460 lung, 5.11% (active); in the assay with HOP-92 NSCLC it was 57.8%. Also, the growth with NCI-H522 lung was -3.58% (active); in the assay on A549/ATCC NSCLC, 16.6%; in the assay with 786-0 renal, 33.1%; with COLO 205 colon, -13.3% (active); with DU-145 prostate, 15.2%; in the assay on K-562 leukemia it was 8.32% (active). Besides, the growth with MALME-3M melanoma was 57.9%; in the assay with MDA-MB-231 breast, 39.2%; in the assay on RXF 393 renal, 10.2%; in the assay on SF-268 CNS it was 43.2%; in the assay on SF-295 CNS, 11.9%; in the assay on SF-539 CNS, -10.4% (active). The growth was 45.1% in the assay with UACC-257 melanoma and 18.6% with M14 melanoma.
As to `C=C(C)[C@@H]1CC[C@]2(COCCCNCCCN)CC[C@]3(C)[C@H](CC[C@@H]4[C@@]5(C)CC[C@H](OCCCN)C(C)(C)[C@@H]5CC[C@]43C)[C@@H]12`, the growth is -73.2% (active) in the assay with NCI-H23 lung; 45.2% with NCI-H226 lung; 41.7% in the assay with NCI-H322M lung; -59.1% (active) in the assay on HOP-62 NSCLC; -83% (active) in the assay with NCI-H460 lung; 75.3% in the assay on HOP-92 NSCLC. Besides, the growth is -69.6% (active) in the assay with NCI-H522 lung; -66.6% (active) in the assay on A549/ATCC NSCLC; -83.6% (active) in the assay on 786-0 renal; -31.1% (active) with COLO 205 colon; -49.5% (active) with DU-145 prostate; -40% (active) in the assay on K-562 leukemia. For the same compound, the growth in the assay with MALME-3M melanoma was -88.1% (active); in the assay with MDA-MB-231 breast it was -85.6% (active); with RXF 393 renal it was 28.8%; with SF-268 CNS it was -35% (active); in the assay with SF-295 CNS it was 102%; with SF-539 CNS, -95.7% (active). Besides, the values for the growth with UACC-257 melanoma and with M14 melanoma were 13.8% and -83% (active), respectively.
`Oc1cccc(-c2nc(-c3n[nH]c(=S)n3-c3ccccc3)cc3c2[nH]c2ccccc23)c1`: the growth in the assay with NCI-H23 lung was 43.3%; with NCI-H226 lung, 52.6%; in the assay with NCI-H322M lung, 13.7%; with HOP-62 NSCLC, 28.4%; in the assay on NCI-H460 lung, 8.82% (active); in the assay with HOP-92 NSCLC, 63.3%. The growth with NCI-H522 lung is -28.3% (active); with A549/ATCC NSCLC it was 48.3%; in the assay on 786-0 renal, 18.4%; in the assay on COLO 205 colon it was 68%; with DU-145 prostate, 27.7%; with K-562 leukemia, 11.1%. Besides, the growth in the assay with MALME-3M melanoma was 44.4%; with MDA-MB-231 breast, 45.7%; with RXF 393 renal, -15.7% (active); in the assay with SF-268 CNS, 28.6%; in the assay on SF-295 CNS, 3.87% (active); in the assay with SF-539 CNS, -15.2% (active). Further, the values for the growth with UACC-257 melanoma and in the assay with M14 melanoma were 66.7% and 24.6%, respectively.
For `CN1CCN(Cc2ccc(NC(=O)c3cc(C#Cc4cnc(N)c5ncccc45)n(C)n3)cc2C(F)(F)F)CC1`, the growth in the assay on NCI-H23 lung is 97.8%; in the assay on NCI-H226 lung it was 115%; with NCI-H322M lung it was 127%; with HOP-62 NSCLC it was 100%; in the assay with NCI-H460 lung, 9.09% (active); in the assay with HOP-92 NSCLC, 103%. For the same compound, the growth with NCI-H522 lung was 99.7%; in the assay with A549/ATCC NSCLC, 47.5%; in the assay on 786-0 renal, 9.92% (active); in the assay with COLO 205 colon it was 115%; in the assay with DU-145 prostate, 83.9%; in the assay with K-562 leukemia it was 1.62% (active). In addition, the growth with MALME-3M melanoma was 79.9%; with MDA-MB-231 breast, 102%; in the assay on RXF 393 renal, 69.3%; with SF-268 CNS, 102%; in the assay with SF-295 CNS it was 102%; with SF-539 CNS, 70.5%. For the same compound, the values for the growth in the assay with UACC-257 melanoma and in the assay on M14 melanoma were 102% and 113%, respectively.
Turning to `N#CC1=C(N)Oc2c(ccc3ccccc23)C1c1cc2ccccc2n2nnnc12` (stereo not given), the growth in the assay on NCI-H23 lung was 36.6%; in the assay with NCI-H226 lung, 53.6%; in the assay on NCI-H322M lung, 34%; in the assay with HOP-62 NSCLC, 24.6%; in the assay on NCI-H460 lung, 11.3%; in the assay with HOP-92 NSCLC, 49.2%. Besides, the growth was 12.3% in the assay on NCI-H522 lung; 33.4% in the assay with A549/ATCC NSCLC; 13.4% in the assay with 786-0 renal; 48.4% in the assay on COLO 205 colon; 19.5% in the assay on DU-145 prostate; 4.13% (active) in the assay on K-562 leukemia. In addition, the growth with MALME-3M melanoma is 53.4%; in the assay on MDA-MB-231 breast, 32.9%; with RXF 393 renal, 11.4%; in the assay with SF-268 CNS, 26.3%; with SF-295 CNS, 10.7%; in the assay on SF-539 CNS it was -8.31% (active). In addition, the results for the growth with UACC-257 melanoma and in the assay with M14 melanoma were 47.4% and 12.7%, respectively.
